This is a sample that favours compounds with a hit; in the whole collection about 5.1% have one here.
Tau FP inhib: qHTS for Inhibitors of Tau Fibril Formation, Fluorescence Polarization; actives 0.39% (n = 280,000); Potency, µM (highest dose often 57.7 µM), inactives show top-dose activity, negative = inhibition, usual class: inhibitors; Microtubule-associated protein tau (Homo sapiens), P10636; K18 P301L tau heparin fibrillization, Alexa594 FP, 6 h; further: potency means the concentration at half of the fitted maximal effect; nearly all actives have a fitted effect of over 55% in size
Target sequence (P10636 561-689 P618L limits assumed): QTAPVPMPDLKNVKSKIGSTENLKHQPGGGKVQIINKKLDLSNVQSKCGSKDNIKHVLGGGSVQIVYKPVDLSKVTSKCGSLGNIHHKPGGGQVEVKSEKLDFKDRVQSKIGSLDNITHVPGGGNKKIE
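K18 P301L tau (15 uM unlabeled/0.24 uM Alexa 594-labeled, final) + compound + heparin 20 uM final; 100 mM NaOAc pH 7; 6 hr 37 C; ThT 30 uM final added, 1 hr RT; FP ex 555/em 632 nm.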
Tau fibril ThT: qHTS for Inhibitors of Tau Fibril Formation, Thioflavin T Binding; Microtubule-associated protein tau (Homo sapiens), P10636; recombinant tau K18 P301L, heparin-induced fibrillization, ThT fluorescence; Potency, µM (titrated, usually from 57.4 µM), without a hit: at the highest dose activity, negative = inhibition, actives largely listed as inhibitors; actives 2.1% (n = 270,000); further: potency means the concentration at half of the fitted maximal effect; nearly all actives have a fitted effect of over 55% in size
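Recombinant human tau K18 fragment […] carrying P301L, 15 uM unlabeled plus 0.24 uM Alexa 594-labeled, was fibrillized with 20 uM heparin in 100 mM sodium acetate pH 7 for 6 hr at 37 C; 30 uM ThT fluorescence read after 1 hr.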
PNC assembly inh: High Content Assay for Compounds that inhibit the Assembly of the Perinucleolar Compartment; PC3M PTB-GFP, PNC prevalence imaging, 16 h; stronger effect = lower value; actives 3.1% (n = 140,000); activity change (PNC), negative = inhibition, % at 10 µM;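 active means readout at or below -70, meaning at least 70% loss of cells showing the perinucleolar compartment, a nuclear body marking cancer cells; inconclusive means readout between -30 and a set limit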;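 further: plate controls were DMSO wells for no effect and camptothecin positive control wells for full effect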
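Compounds are pinned in duplicate onto adhered PC3M cells stably expressing GFP-tagged PTB and incubated 16 h at 37 C. Cells are then fixed, nuclei stained with Hoechst, and PNC-positive cells counted.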
Tau fluor counter: Counterscreen qHTS for Inhibitors of Tau Fibril Formation, Fluorescence Polarization; tau K18 P301L (four-repeat tau fragment) Alexa594 fluorescence, heparin fibrillization; Potency, µM (highest dose often 57.7 µM), for the others: at the highest dose activity change, negative = decrease; actives 0.93% (n = 280,000); AID 1463, 2008; further: potency means the concentration at half of the fitted maximal effect; nearly all actives have a fitted effect of over 55% in size
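Human K18 P301L tau (15 uM unlabeled plus 0.24 uM Alexa 594-labeled, final) in 100 mM sodium acetate pH 7 was mixed with compound and 20 uM heparin and incubated 6 hr at 37 C.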
NPSR antag: qHTS Assay for Antagonists of the Neuropeptide S Receptor: cAMP Signal Transduction; Q6W5P4; CHO-NPSR cells, cAMP TR-FRET, antagonist mode; Potency, µM (doses to about 38.3 µM), for inactives: at the top dose activity change, negative = inhibition, most hits filed as inhibitors; actives 1% (n = 220,000); AID 1461, 2008; further: potency means the concentration at half of the fitted maximal effect; nearly all actives have a fitted effect of over 50% in size
Target sequence (Q6W5P4 whole entry, looked up): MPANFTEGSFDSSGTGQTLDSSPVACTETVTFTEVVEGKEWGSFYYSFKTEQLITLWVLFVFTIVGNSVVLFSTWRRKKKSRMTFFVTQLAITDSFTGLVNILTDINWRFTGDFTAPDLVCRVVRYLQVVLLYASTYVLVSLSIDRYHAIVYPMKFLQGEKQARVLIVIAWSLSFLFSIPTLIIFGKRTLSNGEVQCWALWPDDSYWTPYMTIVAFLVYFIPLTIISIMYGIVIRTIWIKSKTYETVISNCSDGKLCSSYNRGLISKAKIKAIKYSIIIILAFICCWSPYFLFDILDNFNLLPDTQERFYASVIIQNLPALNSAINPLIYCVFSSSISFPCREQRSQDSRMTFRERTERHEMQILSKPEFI
KDM4E inh: qHTS Assay for Inhibitors of Human Jumonji Domain Containing 2E (JMJD2E). Potency, µM (series often up to 57.1 µM), for inactives: at the top dose activity change, negative = inhibition, usual class: inhibitors. Lysine-specific demethylase 4E (Homo sapiens), B2RXH2. JMJD2E catalytic domain, FDH-coupled NADH fluorescence (FDH is formaldehyde dehydrogenase). actives 1.6% (n = 230,000). AID 2147, 2009; active means well fitted inhibition curve with a large enough effect, not every such curve was filed as active; inconclusive means small, poorly fitted or top-dose-only effect, or another doubt; inactive means no such curve, though single readings can be large or run the other way;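 further: potency means the concentration at half of the fitted maximal effect; 0% = wells with enzyme and -100% = buffer wells without enzyme; nearly all actives have a fitted effect of over 50% in size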
* hit, by the source's call; ? = inconclusive; . = no result given; [ ] = another dose, or the depositor's remark. Unless noted, the call rests on the fitted dose curve; in most records, active means well fitted curve in the direction sought with a large enough effect; inconclusive means small, poorly fitted or top-dose-only effect, or another doubt; inactive means no such curve, though single readings can be large; an effect the other way counts as inactive or inconclusive. Unless noted, on the % scale 0 is the no-effect control and ±100 the full control effect.

SMILES	Tau FP inhib	Tau fibril ThT	PNC assembly inh	Tau fluor counter	NPSR antag	KDM4E inh
O=c1cc(-c2cccc(O)c2O)oc2ccccc12	2.9%	12.6µM*	.	?	.	7.08µM*
C/C=C/C1=Cc2ccccc2C(C(C(=O)OC)C(=O)OC)N1C(=O)OC (stereo not given)	-1.6%	-0.6%	.	-4.2%	.	-9.9%
Cc1ccc(-n2ncc(C(=O)NCc3ccc4c(c3)OCO4)c2C2CCN(C(=O)OC(C)(C)C)CC2)c(C)c1	1.7%	0.3%	.	-5.7%	.	.
Cc1nn(-c2ccccc2)c2c1C1(C(=O)N(C(C)C)c3ccccc31)C(C#N)=C(N)O2 (stereo not given)	?	25.1µM*	-9.9	?	?	-11.8%
O=C(O)c1ccccc1N/N=C/C1=C(N2CCOCC2)C(=C\c2ccccc2)/CC1	-8.3%	10µM*	.	?	?	?
Cc1cc(C(=O)N/N=C/c2cccc([N+](=O)[O-])c2)c2ccccc2n1	-7.5%	?	0.5	-8.4%	6.1%	-5.6%
Cc1ccc(N(Cc2cccs2)C(=O)COc2ccccc2[N+](=O)[O-])cc1	-3.2%	-9.1%	.	-29.5%	.	.
COc1cc(Nc2nc(SCC(=O)c3ccc(Cl)c(Cl)c3)nc3ccccc23)cc(OC)c1	14.1µM*	2.3%	.	?	.	.
CCOc1ccc(CC(=O)NCc2ccc3c(c2)CCN3C(C)=O)cc1OCC	2.2%	11.9%	.	15.4%	.	.
CC(C)CN(CCCNC(=O)c1cn(C)c2ccc(S(=O)(=O)N(C)C3CCCCC3)cc2c1=O)CC(C)C	-0.5%	-3.8%	.	-22.6%	.	.
CC1=CC(C)(C)n2c(O)c(N=N)c3c(C)ccc1c32	-0.5%	10.8%	.	2.4%	-38.8%	-0.8%
Cc1nn(-c2ccc(F)cc2)c(-n2cccc2)c1C(=O)NCCc1ccc(Cl)cc1	0.0%	-15.9%	.	-8.3%	.	.
CCOc1ccc(NC(=O)c2c(NCc3ccc(C)o3)sc3c2CCCCC3)cc1	?	22.4µM*	.	-23.5%	.	.
Cc1ccc(NC(=O)c2c(C)oc3ccc(O)c(CN(C)Cc4ccccc4)c23)c(C)c1	3.1%	-15.1%	.	-23.3%	.	.
CCOc1ccc(NC(=O)CN(Cc2ccccc2)S(=O)(=O)c2ccc3nc(C)sc3c2)cc1	10.4%	-2.8%	.	-19.7%	.	.
COc1ccc(OC)c(NC(=O)c2oc(=O)c3ccccc3c2-c2ccccc2)c1	-10.4%	5.1%	.	-15.9%	.	.
CCN(CC)S(=O)(=O)c1ccc2oc(C(=O)Nc3cc(C)ccc3OC)c(C)c2c1	1.5%	9.0%	.	-3.9%	.	.
COc1ccccc1-c1nn2c(=O)cc(CN3CCN(C(=O)/C=C/c4ccccc4)CC3)nc2s1	6.7%	?	.	0.8%	.	.
CCCCOc1[nH]c2nc(-c3ccco3)n(Cc3ccco3)c(=N)c2c1C#N	-11.1%	22.4µM*	-18.4	?	-22.9%[46.1 µM]	?
Nc1nonc1-c1nc2ccccc2n1CC(=O)N/N=C/c1ccc(-c2ccccc2C(=O)O)o1	-1.4%	9.9%	.	6.7%	-1.4%	4.4%
COc1cc(S(=O)(=O)N2CCC(c3nc4ccccc4s3)CC2)ccc1S(=O)(=O)NC1CCCC1	-5.3%	-6.4%	-100.0*	-6.7%	-7.5%[46.1 µM]	-4.1%
COC(=O)c1ccc2nc(C)c(C)nc2c1	0.3%	2.8%	-18.9	3.1%	3.6%[46.1 µM]	5.4%
O=C(Nc1cccc(Cl)c1)Nc1ccccc1OCc1cc(=O)n2ccccc2n1	?	-11.2%	.	-23.8%	.	.
CCOc1ccc2nc(NC(=S)N(C)C)sc2c1	10.4%	?	35.6	?	?	-2.2%
COc1cccc(NC(=O)Nc2ccncc2)c1	0.9%	-6.0%	.	-11.4%	-4.1%	0.1%
SMILES	Tau FP inhib	Tau fibril ThT	PNC assembly inh	Tau fluor counter	NPSR antag	KDM4E inh
O=c1cc2oc3cc(O)c(O)cc3c(-c3ccccc3O)c-2cc1O	12.6µM*	2.51µM*	.	?	11.3%[7.67 µM]	14.1µM*
CCOC(=O)c1ccccc1NC(=O)c1cc2c(s1)-c1ccccc1SC2	-13.3%	-1.0%	.	-4.9%	.	.
Cc1cc(/C=C2/NC(=O)N(c3ccccc3)C2=O)c(C)n1C(C)C	4.2%	?	-19.0	-21.9%	-23.6%	22.4µM*
Nc1ccc(C(=O)NCC(=O)O)cc1	?	31.6µM*	.	?	.	?
COCCOC(=O)c1[nH]c2c(c1C)C(=O)CC(c1ccccc1)C2 (stereo not given)	-1.7%	4.2%	-100.0*	-4.8%	?	5.6%
O=C(O/N=C\c1ccc(N2CCCCC2)c([N+](=O)[O-])c1)c1ccc(Cl)cc1Cl	-1.5%	5.01µM*	52.3	-24.6%	-18.6%[46.1 µM]	0.6%
CCOC(=O)c1ccccc1NC(=O)c1c(C)oc2ncnc(N3CCOCC3)c12	0.8%	-13.6%	.	-14.8%	.	.
Cc1cc(C)c2oc(-c3cccc(NC(=O)c4cc5ccccc5o4)c3)nc2c1	-8.7%	-5.7%	.	-8.1%	.	.
COc1cccc(NC(=O)Nc2cc(NC(=O)Nc3cccc(OC)c3)c(C)nc2C)c1	22.4µM*	9.1%	?	11.2µM*[quencher]	2.9%	5.8%
CCOC(=O)N/N=C/c1c(C)nn(-c2ccccc2Cl)c1Cl	4.9%	-4.9%	-8.9	-2.6%	?	6.2%
COc1ccc(Nc2nc(-c3ccc4c(c3)NC(=O)CO4)cs2)cc1	-1.6%	7.94µM*	.	12.6µM*[quencher]	-55.8%	-5.9%
Cc1cc(=O)[nH]c(N/N=C/C2=C(N3CCOCC3)C(=C\c3ccc(Cl)cc3)/CC2)n1	2.4%	22.4µM*	-2.5	-14.2%	-14.7%	28.2µM*
Cc1nc(-c2ccc(O)c(O)c2)cs1	0.2%	?	?	-28.3%	-17.2%[46.1 µM]	15.8µM*
O=C(Cc1ccc(Cl)cc1)Nc1ccccc1CO	0.5%	-3.3%	-86.9*	-7.3%	-13.0%[46.1 µM]	8.9%
O=C(NCCC1=CCCCC1)C1CCN(C(=O)N2CCOc3ccccc32)CC1	?	2.2%	.	2.82µM*[quencher]	.	.
O=c1oc(-c2ccc(F)cc2)nc2ccsc12	8.6%	?	-111.4*	-12.0%	-9.7%[46.1 µM]	2.5%

Screening data deposited in PubChem by National Center for Advancing Translational Sciences (NCATS).
